The record followed here is PubChem BioAssay (EPA / NIEHS).

Where a structure was tested more than once in an assay, its records may differ in their call. Active and inactive are the calls of the source. Rule for the calls: active = hit-call score of the fitted dose curve at least 0.9, where 1 is the maximum; inactive = score below 0.9.

Read-out in this assay: TIMP1, TIMP1 (gene 7076)
Kind of assay: LTEA_HepaRG_TIMP1: Life Technologies and Expression Analysis (LTEA) Assay for TIMP1 using HepaRG (AID 2283534).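 For outcome: TaqMan qRT-PCR signal normalized to ACTB GAPDH and POLR2A housekeeping genes.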 As to conditions: mRNA level, 48 h; actives raise or lower the signal. Here is the method:
LTEA_HepaRG is a cell based, multiplexed-readout assay that uses HepaRG, a human liver cell line, with measurements taken at 48 hours after chemical dosing on a 96-well plate.LTEA_HepaRG_TIMP1 is one of 102 assay component(s) measured in the LTEA HepaRG cell culture assay. It is a marker of Cell proliferation, survival, death.Data from the assay component LTEA_HepaRG_TIMP1 was analyzed into 1 endpoint. This assay endpoint, LTEA_HepaRG_TIMP1, was analyzed with bidirectional fitting relative to DMSO as the negative control and baseline of activity. Using a type of inducible reporter, measures of mRNA induction for gain or loss-of-signal activity can be used to understand regulation of transcription factor activity. To generalize the intended target to other relatable targets, this assay endpoint is annotated to the protease inhibitor intended target family, where the subfamily is metalloproteinase inhibitor.
A total of 1060 chemcials from the ToxCast library were tested in eight-point concentration-response experiments. Cell culture and cytotoxicity assays were conducted at Thermo Fisher Scientific's Custom Services facility (Madison, WI). A single lot of human HepaRG cells (Thermo Fisher Scientific, Frederick, MD) was used for the cell culture experiments. 96-well format collagen type I coated plates of human HepaRG cells were prepared using established methods. Briefly, cryopreserved HepaRG cells were thawed, plated at a density of approximately 100,000 cells/well in HepaRG Thaw, Plate, and General Purpose media (HPRG770, Thermo Fisher Scientific), and incubated for 48 hours. 0.5% DMSO was selected as vehicle control to balance the requisite need of DMSO in HepaRG cultures to maintain differentiation (for example, baseline metabolism, proportions of hepatocytes vs. cholangiocytes), while enabling further hepatic receptor pathway activation (for example, PXR and CAR) in response to chemical exposure. 48 hours after plating, the culture medium was replaced with HepaRG Serum-Free Incudtion Media. Cells were exposed to each test chemical in duplicate and maintained in CO2 incubators for another 48 hours. Chemical plates were thawed to room temperature and 200x concentrations of treatment groups were prepared. 8-point conentration-reponse curves were made with the highest exposure at 100 uM, followed by half-log dilutions, all in 0.5% DMSO. Each test plate contained variouse controls, induction positive controls (1mM phenobarbital), cytotoxicity positive controls ([…] aflatoxin B1), vehicle controls (0.5% DMSO), and total lysis controls (0.5% DMSO). Cell morphology images were taken using an Essen IncuCyte FLR automated microscope, with six 96-well plates imaged in about 24 minutes. Images were captured and exported and JPEG files. Spent culture media was transfered to black-well plates for the LDH assay, and remaining media was sorted at -80 C for later use. Cells were treated with RLT buffer and frozen until shipped for gene expression analysis. Total RNA was isolated from the cell suspension in 75 uL of Buffer RLT (Qiagen, Germantown, MD 20874) by Quintiles/Expression Analysis (Durham, NC) using a custom isolation procedure. Total RNA from each plate well was transferred to a preamplification plate. Fluidigm's 96.96 Dynamic ArrayTM (Fluidigm, Amsterdam, the Netherlands) technology was used for gene expression analyses by quantitative reverse transcription polymerase chain reaction (qRT-PCR, performed by Quintiles/Expression Analysis, Durham, NC)89. Standard TaqManTM Assays (Applied Biosystems/ThermoFisher Scientific, Foster City, CA) were used to assess the expression of 93 genes selected based on their selectivity and sensitivity to important hepatic receptors known to be modulated by environmental chemicals; importance in human hepatocyte functionality; and hepatotoxicity. […]
Take `C=CCC1=C(C)[C@@H](OC(=O)[C@@H]2[C@@H](C=C(C)C)C2(C)C)CC1=O`: the outcome was inactive.
`CC1=C(C(=O)Nc2ccccc2)SCCO1`: the compound was classed as inactive.
On the same count and under the same terms, with `CCNc1nc(Cl)nc(NCC)n1` the entry was “inactive”; with `COP(N)(=O)SC` (stereo not given), “inactive”.
Broadly, the AC50 is the midpoint of the concentration-response curve, whichever way the signal moves. Take `CC1COC(Cn2cncn2)(c2ccc(Oc3ccc(Cl)cc3)cc2Cl)O1` (stereo not given): the AC50 was 77 µM (active).
With `CCCCNC(=O)OCC#CI`, the call was inactive.
On to `CCCCOC(=O)c1ccccc1C(=O)OCCCC`, for which the call was inactive.
Take `CC(C)C1(C)N=C(c2nc3ccccc3cc2C(=O)O)NC1=O` (stereo not given): the outcome was inactive.
Still for that read-out and setting: with `CCOC(=O)CC(SP(=S)(OC)OC)C(=O)OCC` (stereo not given) the entry was “inactive”; with `CC(Oc1ccc(Cl)cc1Cl)C(=O)O` (stereo not given), “inactive”.
On to `Fc1ccc(Oc2ccnc3cc(Cl)cc(Cl)c23)cc1`, for which the compound was called inactive.
Regarding `CCCCNC(=O)n1c(NC(=O)OC)nc2ccccc21`, the result was inactive.
`CCON=C(CC)C1=C(O)CC(c2c(C)cc(C)cc2C)CC1=O` (stereo not given): the result was inactive.
Same read-out and setting: with `Oc1ccccc1-c1ccccc1` the entry was “inactive”.
On the same count and under the same terms, the same measure for `CC(C)Oc1cc(-n2nc(C(C)(C)C)oc2=O)c(Cl)cc1Cl`: “inactive”.
Take `CCOP(=S)(OCC)SCn1c(=O)oc2cc(Cl)ccc21`: the call was inactive.
Same read-out and setting: the same measure for `COC(=O)C=C(C)OP(=O)(OC)OC`: “inactive”.
With `OC(c1ccc(Cl)cc1)(c1cncnc1)c1ccccc1Cl` (stereo not given), the concentration at half-maximal activity (AC50) is 50 µM (active).
`CCOC(=O)C(Cl)Cc1cc(-n2nc(C)n(C(F)F)c2=O)c(F)cc1Cl` (stereo not given): the compound was classed as inactive.
Consider `Cc1cc(Cl)ccc1OCC(=O)O`, for which the outcome was inactive.
On the same count and under the same terms, the same measure for `COC(=O)C(C)Oc1ccc(Oc2ccc(Cl)cc2Cl)cc1` (stereo not given): “inactive”.
On to `CC(C)(C)c1ccc(CSc2cnn(C(C)(C)C)c(=O)c2Cl)cc1`, for which the AC50 is 26.9 µM (active).
As to `CN(C)C(=S)SSC(=S)N(C)C`, the outcome was inactive.
Same read-out and setting: with `N#CC(CCc1ccc(Cl)cc1)(Cn1cncn1)c1ccccc1` (stereo not given) the entry was “inactive”.
On to `COc1cnc(OC)n2nc(NS(=O)(=O)c3c(OCC(F)F)cccc3C(F)(F)F)nc12`, for which the outcome was inactive.
Regarding `CNC(=S)S`, the compound was called inactive.
With `CCCCC(CC)COC(=O)c1ccccc1C(=O)OCC(CC)CCCC` (stereo not given), the compound was classed as inactive.
Turning to `CCCN(CCC)c1c([N+](=O)[O-])cc(S(N)(=O)=O)cc1[N+](=O)[O-]`, the result was inactive and the AC50 was 93.9 µM (active).
Take `CNC(=O)ON=CC(C)(C)SC`: the compound was classed as inactive.
With `N#Cc1cc(Br)c(O)c(Br)c1`, the AC50 was 10.2 µM (active).
As for `O=C(O)COc1nc(Cl)c(Cl)cc1Cl`, the outcome was inactive.
Consider `Cc1ccc(-c2c(Cl)nc(C#N)n2S(=O)(=O)N(C)C)cc1`, for which the AC50 was 22.4 µM (active).
Turning to `COC(=O)N(OC)c1ccccc1COc1ccn(-c2ccc(Cl)cc2)n1`, the AC50 was 68.4 µM (active).
Regarding `O=C(O)c1nc(Cl)ccc1Cl`, the compound was called inactive.
Regarding `COP(=S)(OC)Oc1nc(Cl)c(Cl)cc1Cl`, the outcome was inactive.
On the same count and under the same terms, with `C=CC1(C)OC(=O)N(c2cc(Cl)cc(Cl)c2)C1=O` (stereo not given) the entry was “inactive”; with `COc1nc(NC(C)C)nc(NC(C)C)n1`, “inactive”; with `CON(C)C(=O)Nc1ccc(Cl)c(Cl)c1`, “inactive”.
Same read-out and setting: the same measure for `C=CCC1=C(C)C(OC(=O)C2C(C=C(C)C)C2(C)C)CC1=O` (stereo not given): “inactive”.
